Measurements from PubChem BioAssay AID1159580 (chemical genetic matrix, 2015).
Values joined by “and” are separate entries in the source; they are usually repeats but may differ in a detail not shown here. Identical values can stand only once. Out of some 5,500 compounds screened, about 2,000 (36%) were called active. About 18% were inconclusive and are not listed. Cut-off read from the data, not from the text of the source: active = normalized growth mostly below about 0.91 (no sharp cut-off); inconclusive = no clear call, values can overlap the other calls; inactive = mostly above about 0.92. The list shows a part of the results.

Experiment: chemical genetic growth profiling, strain panel (AID 1159580);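 note: tested at 20 µM; growth read once vehicle control cultures reached saturation at 30 °C; 1 = growth at the plate median or of vehicle wells; lower values mean less growth of the strain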
Settings: growth OD

Measured: normalized growth

NS(=O)(=O)c1cc2c(cc1Cl)NC=NS2(=O)=O
inactive: S. cerevisiae deletion strains, locus YJR075W, strain HOC1, active compounds read low 1.02 | S. cerevisiae deletion strains, locus YKL009W, strain mrt4, active compounds read low 1.02 | S. cerevisiae deletion strains, locus YKL068W, active compounds read low 0.998 | S. cerevisiae deletion strains, locus YKL085W, strain MDH1 (second series), active compounds read low 0.998 | S. cerevisiae deletion strains, locus YKL085W, strain MDH1, active compounds read low 0.998 | S. cerevisiae deletion strains, locus YKL160W, strain elf1, active compounds read low 1.01 | S. cerevisiae deletion strains, locus YKL190W, strain CNB1, active compounds read low 1.01 | S. cerevisiae deletion strains, locus YKR001C, strain vps1, active compounds read low 0.988 | S. cerevisiae deletion strains, locus YKR026C, strain gcn3, active compounds read low 0.98 | S. cerevisiae deletion strains, locus YKR091W, strain srl3, active compounds read low 1.01 | S. cerevisiae deletion strains, locus YLL001W, strain dnm1, active compounds read low 1.01 | S. cerevisiae deletion strains, locus YLL026W, active compounds read low 0.99 | S. cerevisiae deletion strains, locus YLL041C, strain sdh2, active compounds read low 1 | S. cerevisiae deletion strains, locus YLR027C, strain aat2, active compounds read low 1.01 | S. cerevisiae deletion strains, locus YLR039C, strain RIC1, active compounds read low 1.02 | S. cerevisiae deletion strains, locus YLR058C, strain SHM2, active compounds read low 1.01 | S. cerevisiae deletion strains, locus YLR102C, strain apc9, active compounds read low 0.99 | S. cerevisiae deletion strains, locus YLR113W, strain HOG1, active compounds read low 0.939 | S. cerevisiae deletion strains, locus YLR221C, strain rsa3, active compounds read low 0.994 | S. cerevisiae deletion strains, locus YLR258W, strain gsy2, active compounds read low 1.01 | S. cerevisiae deletion strains, locus YLR262C, strain YPT6 (second series), active compounds read low 1 | S. cerevisiae deletion strains, locus YLR262C, strain YPT6, active compounds read low 1.02 | S. cerevisiae deletion strains, locus YLR268W, strain sec22, active compounds read low 0.996 | S. cerevisiae deletion strains, locus YLR320W, strain mms22, active compounds read low 0.988 | S. cerevisiae deletion strains, locus YLR330W, strain CHS5, active compounds read low 1.01 | S. cerevisiae deletion strains, locus YLR342W, strain FKS1 (second series), active compounds read low 1.02 | S. cerevisiae deletion strains, locus YLR342W, strain FKS1, active compounds read low 0.999 | S. cerevisiae deletion strains, locus YLR357W, strain rsc2, active compounds read low 0.985 | S. cerevisiae deletion strains, locus YLR370C, strain arc18, active compounds read low 1 | S. cerevisiae deletion strains, locus YLR371W, strain rom2, active compounds read low 0.997 | S. cerevisiae deletion strains, locus YLR384C, strain iki3, active compounds read low 1.01 | S. cerevisiae deletion strains, locus YLR418C, strain cdc73, active compounds read low 1.02 | S. cerevisiae deletion strains, locus YML016C, strain PPZ1, active compounds read low 1 | S. cerevisiae deletion strains, locus YML032C, strain rad52, active compounds read low 0.982 | S. cerevisiae deletion strains, locus YML120C, strain ndi1, active compounds read low 0.994 | S. cerevisiae deletion strains, locus YML124C, strain tub3, active compounds read low 0.996 | S. cerevisiae deletion strains, locus YMR058W, strain fet3, active compounds read low 1 | S. cerevisiae deletion strains, locus YMR078C, strain ctf18, active compounds read low 0.984 | S. cerevisiae deletion strains, locus YMR125W, strain sto1, active compounds read low 0.998 | S. cerevisiae deletion strains, locus YMR129W, active compounds read low 1 | S. cerevisiae deletion strains, locus YMR205C, strain PFK2, active compounds read low 1 | S. cerevisiae deletion strains, locus YMR223W, strain ubp8, active compounds read low 1 | S. cerevisiae deletion strains, locus YMR231W, strain pep5, active compounds read low 0.999 | S. cerevisiae deletion strains, locus YMR263W, strain SAP30, active compounds read low 1.02 and 0.996 | S. cerevisiae deletion strains, locus YMR307W, strain GAS1, active compounds read low 0.978 and 1.01 | S. cerevisiae deletion strains, locus YNL067W, strain RPL9B, active compounds read low 1.01 | S. cerevisiae deletion strains, locus YNL071W, strain lat1, active compounds read low 0.999 | S. cerevisiae deletion strains, locus YNL128W, strain TEP1, active compounds read low 1.02 | S. cerevisiae deletion strains, locus YNL153C, strain GIM3, active compounds read low 1.02 | S. cerevisiae deletion strains, locus YNL175C, strain NOP13, active compounds read low 0.975 | S. cerevisiae deletion strains, locus YNL183C, strain NPR1, active compounds read low 0.907 | S. cerevisiae deletion strains, locus YNL197C, strain WHI3, active compounds read low 0.969 | S. cerevisiae deletion strains, locus YNL209W, strain ssb2, active compounds read low 1.01 | S. cerevisiae deletion strains, locus YNL224C, strain SQS1, active compounds read low 0.987 | S. cerevisiae deletion strains, locus YNL233W, strain BNI4, active compounds read low 1.02 | S. cerevisiae deletion strains, locus YNL248C, strain rpa49, active compounds read low 1.04 | S. cerevisiae deletion strains, locus YNL250W, strain rad50, active compounds read low 0.989 | S. cerevisiae deletion strains, locus YNL271C, strain bni1, active compounds read low 0.982 | S. cerevisiae deletion strains, locus YNL298W, strain CLA4, active compounds read low 1 | S. cerevisiae deletion strains, locus YNL307C, strain MCK1, active compounds read low 1.01 | S. cerevisiae deletion strains, locus YNL322C, strain KRE1 (second series), active compounds read low 1.01 | S. cerevisiae deletion strains, locus YNL322C, strain KRE1, active compounds read low 1.01 | S. cerevisiae deletion strains, locus YNR049C, strain mso1, active compounds read low 1.01 | S. cerevisiae deletion strains, locus YNR052C, strain pop2, active compounds read low 0.996 | S. cerevisiae deletion strains, locus YOL006C, strain TOP1, active compounds read low 1.05 | S. cerevisiae deletion strains, locus YOL012C, strain htz1 0.596 | S. cerevisiae deletion strains, locus YOL147C, strain pex11, active compounds read low 1 | S. cerevisiae deletion strains, locus YOR001W, strain rrp6, active compounds read low 1.02 | S. cerevisiae deletion strains, locus YOR061W, strain CKA2, active compounds read low 1.01 | S. cerevisiae deletion strains, locus YOR069W, strain VPS5, active compounds read low 1 | S. cerevisiae deletion strains, locus YOR070C, strain gyp1, active compounds read low 1.01 | S. cerevisiae deletion strains, locus YOR080W, strain dia2, active compounds read low 0.986 | S. cerevisiae deletion strains, locus YOR083W, strain WHI5 (second series), active compounds read low 0.968 | S. cerevisiae deletion strains, locus YOR083W, strain WHI5, active compounds read low 0.989 | S. cerevisiae deletion strains, locus YOR106W, strain vam3, active compounds read low 1 | S. cerevisiae deletion strains, locus YOR136W, strain idh2, active compounds read low 0.999 | S. cerevisiae deletion strains, locus YOR144C, strain elg1, active compounds read low 0.998 | S. cerevisiae deletion strains, locus YOR184W, strain ser1, active compounds read low 1 | S. cerevisiae deletion strains, locus YOR231W, strain MKK1, active compounds read low 0.979 | S. cerevisiae deletion strains, locus YOR265W, strain rbl2, active compounds read low 1 | S. cerevisiae deletion strains, locus YOR270C, strain vph1, active compounds read low 1.02 | S. cerevisiae deletion strains, locus YOR290C, strain snf2, active compounds read low 0.996 | S. cerevisiae deletion strains, locus YOR316C, strain cot1, active compounds read low 1 | S. cerevisiae deletion strains, locus YPL051W, strain arl3, active compounds read low 1 | S. cerevisiae deletion strains, locus YPL055C, strain LGE1, active compounds read low 1.04 and 0.991 | S. cerevisiae deletion strains, locus YPL078C, strain atp4, active compounds read low 1 | S. cerevisiae deletion strains, locus YPL106C, strain sse1, active compounds read low 1.01 | S. cerevisiae deletion strains, locus YPL240C, strain hsp82, active compounds read low 1 | S. cerevisiae deletion strains, locus YPL241C, strain CIN2, active compounds read low 1.01 | S. cerevisiae deletion strains, locus YPL256C, strain CLN2, active compounds read low 0.932 | S. cerevisiae deletion strains, locus YPR119W, strain clb2, active compounds read low 0.997 | S. cerevisiae deletion strains, locus YPR141C, strain kar3, active compounds read low 0.997 | S. cerevisiae deletion strains, locus YPR163C, strain tif3, active compounds read low 0.998 | S. cerevisiae deletion strains, locus YPR167C, strain met16, active compounds read low 1 | S. cerevisiae deletion strains, strain wtn01, active compounds read low 1 | S. cerevisiae strains, strain wild type, active compounds read low 1.02
